Experimental findings from PubChem BioAssay AID588405 (Sanford-Burnham Center for Chemical Genomics, 2011) are described below.

The whole screen tested about 360,000 compounds, of which about 6,200 (1.7%) were called active. The entries come from a sample that favours actives as a whole. Values without a mark were called inactive.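 How the source made its calls: active means inhibition of at least 50% at 20 µM; inactive means the rest.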

The nature of the experiment: Peg3 promoter-driven luciferase inhibitors, primary screen, cell-based, HeLa, luciferase luminescence (AID 588405). To be noted: HeLa PEG-Prom luciferase reporter, overnight, at 20 µM, hits give high values.
On to `Cc1ccc(S(=O)(=O)CCC(=O)Nc2nnc(CC(C)C)s2)cc1`, for which the inhibition is 10.6%.
To `CCN1C(=O)[C@@H]2[C@@H]3CN(S(=O)(=O)c4ccccc4C)[C@@H](c4ccc(Cl)cc4)[C@@H]3C(=O)C[C@@H]2C1=O` belongs -51.1%; to `CC(C)[C@@H]1NC(=O)c2cc([N+](=O)[O-])cc(I)c2NCCC[C@@H](C(=O)NC(CC(=O)O)C(N)=O)NC(=O)[C@H](CO)NC1=O` (stereo partly drawn), 95.8% (active); to `CCCc1nc(NCc2ccc3c(c2)OCO3)c2nnn(Cc3ccccc3Cl)c2n1`, 1.34%.
Turning to `COc1cc(F)c(C2=CC(=O)CC(C)(C)C2)cc1F`, the inhibition was -42.1%.
Regarding `COc1ccc(C)cc1NC(=O)c1[nH]c(C)c(C(C)=O)c1C`, the inhibition is 4.55%.
With `Cc1nc(SCC(=O)Nc2cc(C)on2)c2c(C)c(C)sc2n1`, the inhibition was 73.6% (active).
Take `CCOC1=C2[C@@H](CN(S(=O)(=O)c3ccc(C)cc3)[C@H]2c2ccccc2F)[C@H]2C(=O)N(Cc3ccccc3)C(=O)[C@H]2C1`: the inhibition was 6.76%.
To `CCn1c(=S)[nH]c2sc3c(c2c1=O)CCCCC3` belongs -19.3%; to `NC1=CC(=O)C(=O)c2cccnc21`, 69.9% (active).
With `CC1(C(=O)NS(=O)(=O)c2ccc3ccccc3c2)CCN1C(=O)C1(c2ccc(Cl)cc2)CCC1` (stereo not drawn), the inhibition was -9.9%.
For `Cn1c(=O)[nH]c(=O)c2c1nc(N1CCN(C(c3ccccc3)c3ccccc3)CC1)n2CCO`, the inhibition was 74.6% (active).
To `COc1ccc(C2=Nc3ccccc3NC(=O)C2N(C(=O)c2cc3ccccc3[nH]2)c2ccccc2)cc1` (stereo not drawn) belongs -169%; to `Cc1ccccc1-c1nc(NC(C)C)nc2cc(-c3ccccc3)sc12`, 7.19%; to `C[N+]1(CCNC(=O)/C=N/O)CCCCC1`, 17%.
For `CCN(CC)C(=O)C1CCCN(Cc2cccc(Cl)c2)C1` (stereo not drawn), the inhibition is 3.55%.
For the molecule `Cc1ccc(COc2ccc(C(=O)NN)cc2)cc1`, the inhibition was -58.5%.
Take `O=C(Nc1cccc(C(F)(F)F)c1)c1ccc(N2CCNCC2)c([N+](=O)[O-])c1`: the inhibition was 22.1%.
Take `CC(C)C1CC2=C(C(=O)OC(C)(C)O2)C(c2ccc(F)cc2)O1` (stereo not drawn): the inhibition was 4.49%.
With `CCc1nc2c(OCC(N)=O)cccn2c1N(C)C(=O)c1ccc(OC)cc1`, the inhibition was -3.72%.
In the case of `CN(c1ccccc1)S(=O)(=O)c1cc(C(=O)Nc2nc3ccccc3[nH]2)ccc1Cl`, the inhibition is 5.63%.
As for `CCN(CC)CCCNC(=S)N(CCO)Cc1cc2cc3c(cc2[nH]c1=O)OCO3`, the inhibition is 5.64%.
To `Cc1cccc2nc(CSc3nc4[nH]ncc4c(=O)n3-c3cccc(Cl)c3)cc(=O)n12` belongs 38.6%; to `CCOC(=O)C1=C(CN2CCc3ccccc32)NC(=O)NC1c1cccc([N+](=O)[O-])c1` (stereo not drawn), 43.4%; to `Cc1c(-c2ccccc2)nc(N)c(C#N)c1-c1cccs1`, 12.9%.
To `COc1ccc(OC)c(Cc2nnc(CCC(=O)NC3CCCC3)o2)c1` belongs -30.2%; to `CCN(C(=O)CN1C(=O)/C(=C/c2ccc(F)cc2)SC1=S)C1CCS(=O)(=O)C1` (stereo not drawn), -2.93%.
`Cc1cccc(C)c1-n1nnnc1C(CCc1ccccc1)N1CCN(C/C=C/c2ccccc2)CC1` (stereo not drawn): the inhibition was 4.21%.
To `O=C(CSc1nc(Nc2ccccc2)nc(N2CCOCC2)n1)Nc1cc(Cl)ccc1O` belongs 86.5% (active).
As to `CC(C)c1cccc(-c2csc(C(O)c3ccccc3)n2)c1` (stereo not drawn), the inhibition was -103%.
Turning to `COc1ccc(NS(=O)(=O)c2cc3c(cc2C)N(C(C)=O)CCO3)cc1`, the inhibition is 9.24%.
For `CNC(=O)NC(=O)C(OC(=O)c1cccc(S(=O)(=O)N2CCCCC2)c1)c1ccccc1` (stereo not drawn), the inhibition was 8.72%.
`CCOc1ccc(-n2c(SCC(=O)NC3CCS(=O)(=O)C3)nnc2-c2cccnc2)cc1` (stereo not drawn): the inhibition is -3.16%.
Take `CCc1nc2ccc(C(=O)NCCNC(C)=O)cn2c1N(CC)Cc1cccc(Br)c1`: the inhibition was 5.16%.
`CCN(c1ccccc1)S(=O)(=O)c1cccc(C(=O)NCc2ccccc2CN2CCOCC2)c1`: the inhibition was -0.46%.
Take `Cc1cccc(CNC(=O)c2sc(=O)n(Cc3ccccc3C)c2C)c1`: the inhibition was 3.15%.
Take `NC(N)=Nc1nc(-c2ccccc2)c2cc(Cl)ccc2n1`: the inhibition was 108% (active).
To `COc1ccccc1N(CCOc1ccccc1)S(=O)(=O)c1ccccc1` belongs 18.4%.
Regarding `Cc1nc2cc(S(=O)(=O)C(F)(F)F)ccc2s1`, the inhibition was 2.35%.
With `Cc1ccsc1C(=O)OCC(=O)NCCc1ccccc1`, the inhibition was -156%.
Consider `CC(C)Cn1cc(-c2cncc3nccn23)cn1`, for which the inhibition is 5.62%.
Consider `NCCCNC(=S)NCCCN(Cc1ccc(Cl)cc1)c1ccc(Br)cn1`, for which the inhibition was 85.8% (active).
As to `COc1ccccc1C(=O)NN1C(=O)C2C3C=CC(O3)C2C1=O` (stereo not drawn), the inhibition is 17.5%.
Take `CCCNC(=O)C1(C)CCCN(Cc2cccc(C(F)(F)F)c2)C1` (stereo not drawn): the inhibition is 2.53%.
Regarding `O=C(/C=C/c1ccc(Cl)c([N+](=O)[O-])c1)c1cccnc1`, the inhibition was 105% (active).
With `O=C(Nc1cccc(-c2cscn2)c1)C1CCN(Cc2ccsc2)CC1`, the inhibition is 5.06%.
With `COc1cc(C=C(OC(C)=O)c2ccc3c(c2)OCO3)cc(OC)c1OC`, the inhibition was 7.01%.
Take `Cc1nnc(SCC(=O)N2c3ccccc3C(C)(c3ccc(Cl)cc3)CC2(C)C)s1` (stereo not drawn): the inhibition was 51.1% (active).
Take `CN1CCN(CCCNC(=O)c2ccc(/C=C3\Oc4ccccc4N(Cc4ccc(Cl)cc4)C3=O)cc2)CC1`: the inhibition was 109% (active).
As for `COc1cccc(-n2c(=S)[nH]c3c(oc4ccccc43)c2=O)c1`, the inhibition is -22.9%.
As for `CCOC(=O)C1CN(S(=O)(=O)c2ccc(OC)cc2)c2cc(Cl)ccc2O1` (stereo not drawn), the inhibition is 8.58%.
To `CC1(Cc2cccc(C#N)c2)C(=O)Nc2ccc(-c3cccc(C(F)(F)F)c3)cc21` (stereo not drawn) belongs 37%; to `O=C(O)c1ccc(N/N=C/c2ccc3ncccc3c2)cc1`, 70.7% (active).
To `Cc1csc(NC(=O)CSc2nc(=O)cc(N)n2-c2ccc(F)cc2)n1` belongs 1.12%; to `CC(=O)c1ccc(-c2cnc3c(NC=O)cc(-c4cccc(NS(C)(=O)=O)c4)cn23)cc1`, 48.1%.
With `Cc1c(C(=O)NCC2CC2)sc(=O)n1Cc1cccc(F)c1`, the inhibition is -1.67%.
Turning to `CCOc1ccc2nc(Cl)c(C3CC(c4ccccc4)=NN3C(=O)c3cccs3)cc2c1` (stereo not drawn), the inhibition is 55.1% (active).
To `COc1ccc(-c2coc3c(C(=O)NC(C)C)cccc23)c(C)c1` belongs 10.8%.
Consider `Nc1cccc(-c2cncc(N3CCN(Cc4ccccn4)CC3)n2)c1`, for which the inhibition was -8.35%.
Turning to `NC(=O)c1nsc(C(=O)N(CC(=O)NCc2ccc(F)cc2)Cc2ccco2)c1N`, the inhibition was 17.3%.
To `CSc1ncnc2c1ncn2CCCNCC1CCCCC1` belongs -12.2%.
Take `CSc1n[nH]c(=S)n1N`: the inhibition was 12.2%.
Turning to `Cc1cccc(NC(=O)c2nc(S(=O)(=O)Cc3ccccc3)ncc2Cl)c1`, the inhibition was 111% (active).
Turning to `CCN1CCN(CCNC(=O)c2ccc3c(c2)NC(=O)/C(=C\c2cccc(Cl)c2)S3)CC1`, the inhibition is 99.5% (active).
For `Fc1ccc(-c2ccc(NCCN3CCOCC3)nn2)cc1`, the inhibition was -96.4%.
`CNc1cnc(-c2cc(OC)c(OC)c(OC)c2)cn1`: the inhibition is -13.3%.
On to `Fc1cccc(Cc2c(-c3ccc(Cl)cc3)nc3ccc(Cl)cn23)c1`, for which the inhibition is -75.2%.
To `COc1cc(NS(=O)(=O)c2ccc3ccccc3c2)c2ncccc2c1` belongs 54.5% (active).
`CC1(c2ccccc2)CC(C)(C)N(C(=O)c2cc([N+](=O)[O-])cc([N+](=O)[O-])c2)c2ccccc21` (stereo not drawn): the inhibition was 16.3%.
To `CC(Oc1cc2oc(=O)c3c(c2cc1Cl)CCCC3)C(=O)NCc1ccncc1` (stereo not drawn) belongs 3.42%; to `COc1ccccc1Cc1c(-c2ccc(Cl)cc2)nc2ccc(Cl)cn12`, -200%.
In the case of `CN(C)CC(O)COc1ccc(C(C)(C)c2ccc(OCC(O)CN(C)C)cc2)cc1` (stereo not drawn), the inhibition was 77.5% (active).
For the molecule `O=C(NC(Cc1ccccc1)C(=O)N1CCCC1C(=O)O)c1ccccc1` (stereo not drawn), the inhibition is 11.6%.
`CC(C)(C)S(=O)N1Cc2cc(C(=O)NCCCN3CCOCC3)nc(-c3cccc(-c4cc5ccccc5o4)c3)c2[C@H]1CCO` (stereo partly drawn): the inhibition is -6.92%.
On to `CN(C)c1ccc(C2N(C)C(=O)c3ccccc3N2C)cc1` (stereo not drawn), for which the inhibition was 17.6%.
As to `Cc1cccc(CS(=O)(=O)c2ncc(Cl)c(C(=O)Nc3ccc(F)cc3)n2)c1`, the inhibition is 108% (active).
Take `COc1ccc(CN(C(=O)CSc2nnc(-c3ccc(OC)c(OC)c3)o2)c2ccc(F)cc2)cc1`: the inhibition is 30.6%.
To `O=C1/C(=C\c2ccccc2Cl)SC(=S)N1CCC(=O)N1CCCc2ccccc21` belongs 105% (active); to `CC(C)(C(=O)N1CCC1(C)C(=O)NS(=O)(=O)c1ccc(Br)cc1)c1ccccc1` (stereo not drawn), 3.42%; to `OC[C@@H]1CN(C2CCCC2)C[C@H](n2cnc3c(NC4CCC4)ncnc32)O1`, 4.02%.
On to `O=C(Nc1nnc(-c2ccc(F)cc2)s1)c1c(F)cccc1Cl`, for which the inhibition was -27.2%.
With `COc1ccc(NC(=O)C2Cc3c(-c4ccc5c(c4)OCO5)ccnc3O2)cn1` (stereo not drawn), the inhibition is 21.4%.
With `CC(C)(C)C(=O)NC(NC(=S)Nc1ccc(S(N)(=O)=O)cc1)C(Cl)(Cl)Cl` (stereo not drawn), the inhibition was 17%.
On to `CC(=O)C1=CCC(c2ccccc2)N(S(=O)(=O)c2ccc(C)cc2)C1` (stereo not drawn), for which the inhibition is 7.17%.
Turning to `CCOC1=C2CN(S(=O)(=O)c3ccc(C)cc3)[C@H](c3cccs3)C[C@H]2[C@H]2C(=O)N(c3ccccc3)C(=O)[C@H]2C1`, the inhibition was -59.4%.
To `CC1CN(Cc2ccccc2)C(=S)NC1=O` (stereo not drawn) belongs -2.37%; to `COc1ccc(-c2cc(C(=O)NCCCN3CCCC3=O)c3ccccc3n2)cc1OC`, -2.28%; to `Cc1c(C(=O)Nc2cccc(Cl)c2)cn2c(nc3ccccc32)c1C#N`, 60.9% (active).
